Inhibition data for 17 molecules are collected here from ChEMBL document CHEMBL1961873, “Compounds: GSK PKIS; Assays: Nanosyn kinase panel” (2012).

A word on the inhibition: it is the change of the read-out against control, counted positive when it falls.

Test [1] deals with Tyrosine-protein kinase CSK (Homo sapiens) (UniProt P41240). The settings on record: at 1 µM.
For test [2], the target named is T1, Discoidin domain-containing receptor 2 (Homo sapiens) (UniProt Q16832).
T1 sequence (whole entry): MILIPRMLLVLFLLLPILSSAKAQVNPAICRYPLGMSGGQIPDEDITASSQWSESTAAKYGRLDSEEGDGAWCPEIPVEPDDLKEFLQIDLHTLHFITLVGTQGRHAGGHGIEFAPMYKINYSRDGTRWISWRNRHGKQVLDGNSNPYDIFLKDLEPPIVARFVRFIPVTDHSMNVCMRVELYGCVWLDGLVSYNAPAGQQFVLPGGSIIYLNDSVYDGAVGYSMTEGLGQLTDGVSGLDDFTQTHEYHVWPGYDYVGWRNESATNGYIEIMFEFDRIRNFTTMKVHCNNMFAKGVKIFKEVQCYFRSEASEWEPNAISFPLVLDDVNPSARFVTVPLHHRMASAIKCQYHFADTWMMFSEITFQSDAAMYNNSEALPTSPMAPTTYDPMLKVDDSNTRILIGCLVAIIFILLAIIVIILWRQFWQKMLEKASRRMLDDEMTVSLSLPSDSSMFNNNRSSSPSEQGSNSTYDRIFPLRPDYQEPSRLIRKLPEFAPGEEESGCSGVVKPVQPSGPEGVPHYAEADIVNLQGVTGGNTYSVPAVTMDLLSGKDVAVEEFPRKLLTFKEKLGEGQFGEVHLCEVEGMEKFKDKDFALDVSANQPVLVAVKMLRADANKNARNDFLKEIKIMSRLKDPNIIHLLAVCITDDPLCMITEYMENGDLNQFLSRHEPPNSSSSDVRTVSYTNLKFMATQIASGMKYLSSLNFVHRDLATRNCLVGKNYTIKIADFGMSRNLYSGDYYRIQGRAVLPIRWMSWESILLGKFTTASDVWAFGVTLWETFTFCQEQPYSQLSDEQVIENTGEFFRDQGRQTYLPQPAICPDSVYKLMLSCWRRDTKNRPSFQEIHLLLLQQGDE
To be noted: at 0.1 µM.

In test [3] the target is T1, Discoidin domain-containing receptor 2 (Homo sapiens). The settings on record: at 1 µM.
In test [4] the target is Epidermal growth factor receptor (Homo sapiens) (UniProt P00533). The settings on record: at 0.1 µM.
For test [5] the target is unchanged. To be noted: at 1 µM.
The subject of test [6] is Epidermal growth factor receptor (Homo sapiens), P00533 [L858R]. To be noted: at 0.1 µM.
Test [7] has the same test system. To be noted: at 1 µM.
Test [8] relates to Epidermal growth factor receptor (Homo sapiens), P00533 [L861Q]. The settings on record: at 0.1 µM.
Test [9] shares this test system. The settings on record: at 1 µM.
In test [10] the test system is Epidermal growth factor receptor (Homo sapiens), P00533 [T790M]. The settings on record: at 0.1 µM.

Epidermal growth factor receptor (Homo sapiens), sequence (P00533 whole entry): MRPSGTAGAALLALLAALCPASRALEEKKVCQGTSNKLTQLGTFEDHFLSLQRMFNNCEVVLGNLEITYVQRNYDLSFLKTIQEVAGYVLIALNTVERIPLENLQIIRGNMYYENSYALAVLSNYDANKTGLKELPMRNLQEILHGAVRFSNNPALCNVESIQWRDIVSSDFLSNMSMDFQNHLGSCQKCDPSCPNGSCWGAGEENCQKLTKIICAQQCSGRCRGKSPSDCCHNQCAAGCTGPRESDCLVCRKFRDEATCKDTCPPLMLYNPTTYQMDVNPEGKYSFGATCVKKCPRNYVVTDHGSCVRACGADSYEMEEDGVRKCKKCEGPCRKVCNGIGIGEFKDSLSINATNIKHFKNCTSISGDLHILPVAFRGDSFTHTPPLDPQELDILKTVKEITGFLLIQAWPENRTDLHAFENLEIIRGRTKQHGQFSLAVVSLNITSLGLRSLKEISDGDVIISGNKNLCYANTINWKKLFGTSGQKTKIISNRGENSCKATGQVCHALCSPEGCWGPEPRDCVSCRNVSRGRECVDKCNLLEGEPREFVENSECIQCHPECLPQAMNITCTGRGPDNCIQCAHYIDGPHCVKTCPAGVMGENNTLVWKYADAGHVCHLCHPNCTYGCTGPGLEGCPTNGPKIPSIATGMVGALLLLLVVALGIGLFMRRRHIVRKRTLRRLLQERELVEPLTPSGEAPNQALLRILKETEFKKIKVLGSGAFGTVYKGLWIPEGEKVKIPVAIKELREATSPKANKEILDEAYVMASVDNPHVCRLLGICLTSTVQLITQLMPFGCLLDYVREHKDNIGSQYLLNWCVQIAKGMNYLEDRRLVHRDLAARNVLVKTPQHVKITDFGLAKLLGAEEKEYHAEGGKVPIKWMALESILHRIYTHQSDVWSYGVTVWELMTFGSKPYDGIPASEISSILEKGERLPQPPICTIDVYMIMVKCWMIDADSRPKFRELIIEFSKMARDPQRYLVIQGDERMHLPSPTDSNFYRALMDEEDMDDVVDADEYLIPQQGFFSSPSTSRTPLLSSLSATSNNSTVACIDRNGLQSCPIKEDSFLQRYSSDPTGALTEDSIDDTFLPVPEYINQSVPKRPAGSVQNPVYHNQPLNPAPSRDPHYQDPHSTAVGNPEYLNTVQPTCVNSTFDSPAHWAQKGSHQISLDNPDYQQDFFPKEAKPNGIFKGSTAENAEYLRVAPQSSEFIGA
Epidermal growth factor receptor (Homo sapiens), P00533 [L858R], sequence (P00533 whole entry L858R): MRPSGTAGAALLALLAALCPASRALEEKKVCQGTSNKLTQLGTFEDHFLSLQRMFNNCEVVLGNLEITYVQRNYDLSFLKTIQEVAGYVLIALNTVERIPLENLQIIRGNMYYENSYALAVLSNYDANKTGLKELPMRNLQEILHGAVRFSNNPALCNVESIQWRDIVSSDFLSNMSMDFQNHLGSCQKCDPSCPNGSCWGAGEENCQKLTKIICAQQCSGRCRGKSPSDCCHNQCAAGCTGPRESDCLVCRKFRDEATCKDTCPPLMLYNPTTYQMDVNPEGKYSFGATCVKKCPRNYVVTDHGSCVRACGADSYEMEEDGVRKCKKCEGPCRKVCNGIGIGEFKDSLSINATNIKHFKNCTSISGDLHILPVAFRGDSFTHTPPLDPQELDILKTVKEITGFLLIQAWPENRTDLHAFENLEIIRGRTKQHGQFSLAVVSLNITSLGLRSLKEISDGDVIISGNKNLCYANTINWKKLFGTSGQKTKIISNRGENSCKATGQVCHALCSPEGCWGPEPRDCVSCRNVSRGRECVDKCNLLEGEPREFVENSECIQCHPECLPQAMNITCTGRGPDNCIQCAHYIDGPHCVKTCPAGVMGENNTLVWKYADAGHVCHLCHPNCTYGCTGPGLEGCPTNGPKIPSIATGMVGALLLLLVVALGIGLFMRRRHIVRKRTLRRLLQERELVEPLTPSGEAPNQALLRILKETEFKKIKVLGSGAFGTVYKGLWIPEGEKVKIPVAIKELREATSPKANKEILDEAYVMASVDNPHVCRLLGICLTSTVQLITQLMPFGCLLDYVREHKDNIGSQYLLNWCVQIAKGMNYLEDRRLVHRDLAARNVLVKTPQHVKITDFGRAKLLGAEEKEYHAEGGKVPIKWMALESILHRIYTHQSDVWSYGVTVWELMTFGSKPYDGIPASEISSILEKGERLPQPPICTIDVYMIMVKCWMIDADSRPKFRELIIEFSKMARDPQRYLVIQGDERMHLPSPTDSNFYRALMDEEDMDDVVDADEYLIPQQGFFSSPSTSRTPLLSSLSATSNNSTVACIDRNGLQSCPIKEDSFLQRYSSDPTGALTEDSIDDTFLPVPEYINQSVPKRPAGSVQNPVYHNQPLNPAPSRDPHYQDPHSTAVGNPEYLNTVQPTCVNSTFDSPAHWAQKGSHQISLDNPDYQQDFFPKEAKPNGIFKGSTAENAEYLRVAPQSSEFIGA
Epidermal growth factor receptor (Homo sapiens), P00533 [L861Q], sequence (P00533 whole entry L861Q): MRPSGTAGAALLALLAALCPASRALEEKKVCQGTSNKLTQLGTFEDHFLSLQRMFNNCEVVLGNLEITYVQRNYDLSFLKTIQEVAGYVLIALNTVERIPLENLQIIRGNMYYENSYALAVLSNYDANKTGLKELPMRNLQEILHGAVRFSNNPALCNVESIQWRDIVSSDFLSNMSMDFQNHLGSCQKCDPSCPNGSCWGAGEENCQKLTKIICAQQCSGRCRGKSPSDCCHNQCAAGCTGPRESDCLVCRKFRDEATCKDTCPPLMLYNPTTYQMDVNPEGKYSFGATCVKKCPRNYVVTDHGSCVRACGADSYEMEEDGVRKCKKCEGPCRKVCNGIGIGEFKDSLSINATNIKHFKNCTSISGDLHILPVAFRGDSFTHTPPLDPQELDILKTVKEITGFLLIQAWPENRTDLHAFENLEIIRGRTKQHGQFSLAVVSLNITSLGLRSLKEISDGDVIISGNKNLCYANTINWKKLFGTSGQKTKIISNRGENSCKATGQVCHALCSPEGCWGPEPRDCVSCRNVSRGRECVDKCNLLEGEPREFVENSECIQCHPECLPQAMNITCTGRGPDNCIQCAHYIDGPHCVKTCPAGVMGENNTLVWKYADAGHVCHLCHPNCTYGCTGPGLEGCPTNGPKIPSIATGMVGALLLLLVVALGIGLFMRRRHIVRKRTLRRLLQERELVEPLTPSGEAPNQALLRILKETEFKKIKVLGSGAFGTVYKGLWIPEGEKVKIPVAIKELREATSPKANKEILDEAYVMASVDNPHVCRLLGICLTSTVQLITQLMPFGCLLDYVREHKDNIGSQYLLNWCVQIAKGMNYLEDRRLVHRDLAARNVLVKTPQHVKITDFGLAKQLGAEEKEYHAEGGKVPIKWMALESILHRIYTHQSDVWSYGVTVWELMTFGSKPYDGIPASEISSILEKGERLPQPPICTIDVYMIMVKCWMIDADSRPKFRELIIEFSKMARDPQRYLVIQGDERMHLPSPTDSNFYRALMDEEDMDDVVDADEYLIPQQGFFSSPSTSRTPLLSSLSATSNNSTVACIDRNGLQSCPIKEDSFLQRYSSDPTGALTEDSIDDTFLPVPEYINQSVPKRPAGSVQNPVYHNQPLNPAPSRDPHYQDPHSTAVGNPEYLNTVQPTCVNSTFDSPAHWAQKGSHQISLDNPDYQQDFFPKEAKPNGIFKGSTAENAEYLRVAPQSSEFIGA
Tyrosine-protein kinase CSK (Homo sapiens), sequence (P41240 2-450 limits assumed): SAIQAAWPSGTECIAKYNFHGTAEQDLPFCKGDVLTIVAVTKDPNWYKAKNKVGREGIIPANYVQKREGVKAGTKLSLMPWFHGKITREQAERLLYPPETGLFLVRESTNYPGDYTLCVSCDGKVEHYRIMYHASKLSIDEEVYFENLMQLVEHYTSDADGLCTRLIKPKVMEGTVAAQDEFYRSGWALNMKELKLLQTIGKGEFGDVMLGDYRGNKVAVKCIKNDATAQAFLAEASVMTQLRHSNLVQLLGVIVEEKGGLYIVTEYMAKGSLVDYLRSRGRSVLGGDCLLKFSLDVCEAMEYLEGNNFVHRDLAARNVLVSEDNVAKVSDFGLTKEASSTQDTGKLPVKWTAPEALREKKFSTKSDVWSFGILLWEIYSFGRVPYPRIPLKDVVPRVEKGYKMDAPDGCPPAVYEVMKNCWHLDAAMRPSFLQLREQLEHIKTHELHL

As to `CS(=O)(=O)CCNCc1cc(-c2cc3c(Nc4ccc(OCc5cccc(F)c5)c(Cl)c4)ncnc3s2)cs1`, the inhibition in test [1] is 4.58%; in test [2], 4.67%; in test [3], 6.01%; in test [4], 61.5%; in [5] it was 83.7%; in [6], 18.1%. The inhibition in test [7] was found to be 61.2%; in test [8], 31.4%; in test [9], 57.8%; in test [10] it was 0.98%.

As for `C/C(Nc1ccc(S(N)(=O)=O)cc1)=C1/C(=O)Nc2ccccc21`, the inhibition in test [1] was -4%; in test [2] it was -0.09%; in test [3], 0.07%; in test [4], -1.34%; in test [5], 2.48%; in [6] it was -0.73%. Besides, the inhibition in [7] is 0.1%; in test [8], 0.08%; in test [9] it was 0.01%; in [10], -0.56%.

Regarding `CCc1ccc(Oc2nccc(-c3c(-c4ccc(F)cc4)ncn3C3CCNCC3)n2)cc1`, the inhibition in test [1] came to 10.3%; in test [2], 1.91%; in test [3] it was 3.52%; in [4], 2.21%; in test [5], 7.66%; in [6], 3.05%. Moreover, the inhibition in [7] came to 15.9%; in test [8], 1.97%; in test [9], 5.92%; in [10], 0.57%.

As for `O=C(Nc1n[nH]c2nc(-c3ccc(O)cc3)c(Br)cc12)C1CC1`, the inhibition turned out to be 10.9% in [1]; 2.17% in [2]; 4.12% in test [3]; 5.76% in [4]; 6.97% in test [5]; 5.48% in test [6]. Moreover, the inhibition is 9.71% in test [7], 6.22% in test [8], 7.61% in test [9] and 4.95% in test [10].

Turning to `COc1cccc(-n2cnc3c(N/N=C/c4ccncc4)ncnc32)c1`, the inhibition is 7.17% in test [1]; -0.19% in test [2]; 1.99% in test [3]; 2.02% in test [4]; 8.31% in test [5]; 5.72% in test [6]. Also, the inhibition in [7] is 30.8%; in test [8], 1.61%; in test [9], 10.6%; in [10], -0.92%.

Regarding `Fc1ccc(-c2ncn(C3CCNCC3)c2-c2ccnc(Oc3ccc4c(c3)OCO4)n2)cc1`, the inhibition worked out at 6.08% in test [1]; 6.32% in test [2]; 7.88% in test [3]; 5.59% in test [4]; 13.1% in test [5]; 4.4% in test [6]. Further, the inhibition in [7] was determined as 18.7%; in [8], 3.06%; in test [9], 10.2%; in test [10] it was 2.39%.

As for `CCN(CC)Cc1ccc(Nc2nccc(-c3cnn4ncccc34)n2)cc1`, the inhibition in [1] is 8.18%; in test [2], 1.64%; in test [3], 4.24%; in test [4], -1.99%; in test [5] it was -1.76%; in [6], -0.85%. Moreover, the inhibition in test [7] was -1.39%; in [8], 1.51%; in test [9], 1.54%; in [10] it was 0.54%.

On to `O=C(Nc1ccc(Oc2ccc3[nH]c(NC(=O)c4ccccc4)nc3c2)cc1)Nc1cc(C(F)(F)F)ccc1F`, for which the inhibition in test [1] was 11.7%; in [2], 24.4%; in [3], 78.7%; in test [4], -0.35%; in [5], 1.11%; in [6], 7.18%. Besides, the inhibition in [7] was determined as 6.93%; in [8] it was 2.47%; in test [9] it was 3.54%; in test [10], 2.22%.

Regarding `CCc1cccc(CC)c1/C=C/c1cncc(C(=O)NC)c1`, the inhibition amounted to 0.54% in [1]; 1.3% in test [2]; 6.62% in [3]; 3.24% in test [4]; 6.32% in [5]; 4.88% in [6]. The inhibition in test [7] amounted to 3.92%; in [8] it was 1.32%; in [9], 2.46%; in test [10], 2.4%.

As to `CS(=O)(=O)CCNCc1ccc(-c2ccc3ncnc(Nc4ccc(OCc5ccccc5)c(Br)c4)c3c2)o1`, the inhibition in [1] came to 4.59%; in [2], 1.43%; in test [3], 1.04%; in test [4] it was 69.5%; in test [5], 81.6%; in test [6], 49.3%. Moreover, the inhibition in test [7] was found to be 91.2%; in test [8] it was 48.1%; in test [9], 83.7%; in test [10], 4.96%.

With `COc1cc(Nc2ncc3c(C)nc(-c4cccc(C(F)(F)F)c4)n3n2)cc(OC)c1OC`, the inhibition in test [1] is 12.9%; in [2] it was 0.31%; in test [3], 0.73%; in test [4] it was -0.06%; in test [5] it was 0.98%; in test [6] it was 4.13%. Further, the inhibition in [7] was found to be 4.89%; in [8], 2.74%; in test [9], 8.43%; in [10] it was 1.49%.

As for `Fc1ccc(-c2ncn(C3CCNCC3)c2-c2ccnc(Oc3ccc(F)c(F)c3)n2)cc1`, the inhibition was 2.38% in [1]; 1.67% in test [2]; 2.09% in [3]; -3.12% in test [4]; -0.79% in [5]; 1.05% in test [6]. Also, the inhibition was found to be 7.57% in test [7], 3.65% in test [8], 4.21% in test [9] and 1.53% in [10].

As to `COc1cccc(/C=N/Nc2ncnc3c2cnn3-c2cccc(OC)c2)c1`, the inhibition is 3.91% in [1]; 1.34% in test [2]; 2.5% in test [3]; 1.31% in test [4]; 2.97% in [5]; 2.05% in test [6]. Moreover, the inhibition in test [7] is 8.79%; in [8], 1.95%; in test [9], 4.05%; in test [10], 0.54%.

As to `Cc1ccc(NC(=O)c2ccoc2)cc1-c1ccc(C(=O)NCC2CC2)cc1`, the inhibition in test [1] is 0.18%; in [2] it was 1.48%; in [3] it was 2.43%; in test [4] it was 3.14%; in [5], 6.36%; in [6] it was 3.23%. Also, the inhibition in [7] was determined as 1%; in test [8], 0.74%; in test [9] it was 0.37%; in test [10], 1.63%.

Regarding `c1ccc(-c2n[nH]cc2-c2ccnc(-c3ccc(OCCN4CCOCC4)cc3)c2)nc1`, the inhibition in test [1] was -4.36%; in test [2] it was 7.59%; in test [3] it was 7.75%; in test [4], 3.33%; in test [5] it was 6.67%; in test [6], -2.03%. For the same molecule, the inhibition in [7] is -1.71%; in test [8], -0.15%; in test [9], -2.39%; in [10] it was -0.02%.

With `COc1ccc(C2=C(N3CCc4ccccc43)C(=O)NC2=O)cc1`, the inhibition was determined as 9.3% in test [1]; 1.75% in test [2]; 1.87% in test [3]; 1.18% in [4]; 3.59% in test [5]; 7.35% in test [6]. Moreover, the inhibition in [7] turned out to be 7.13%; in test [8], 4.49%; in test [9] it was 6.05%; in test [10] it was 3.62%.

Take `Cc1ccc(C(=O)NC2CCC2)cc1-c1ccc(C(=O)NCC2CC2)cc1`: the inhibition in test [1] was 0.62%; in [2], 0.33%; in [3] it was 1.1%; in [4], 10.4%; in test [5], 7.15%; in [6], 3.77%. The inhibition stood at 4.05% in test [7], 4.21% in test [8], 4.15% in test [9] and 1.73% in test [10].
